FBW7 activator = human FBW7 E3 ligase activation, primary screen; 650,000 tested, 0.13% active; AID 1259310; normalized activity (activation), % at 26.1 µM; AlphaScreen FBW7–phospho-cyclin E peptide binding, activator screen; Q969H0; in the data active = normalized activity above about 1.9%;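 note: purified mutant Fbw7 with reduced substrate affinity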
TEAD-YAP block = TEAD-YAP interaction inhibition; inhibition, % at 9.12 µM; 640,000 tested, 1.4% active; HEK-TIYL cells, TEAD-Gal4/YAP UAS-luciferase luminescence; in the data active = inhibition above about 32%;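 note: 0% = median of test compound wells and 100% = reference inhibitor wells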
GPR151 ag = human GPR151 activation; Q8TDV0; PathHunter beta-arrestin GPR151 cells, luminescence; activation, % at 11.2 µM; 650,000 tested, 1% active; AID 1508602; in the data active = activation above about 4.9%;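 note: 0% = median of compound wells and 100% = cells with positive control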
MITF inh = inhibitors of human MITF; O75030; AlphaScreen MITF homodimerization, bead proximity signal; inhibition, % at 2.6 µM; 650,000 tested, 0.91% active; AID 1259374; in the data active = inhibition above about 50%;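 note: 0% = vehicle wells with protein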
Target sequence (O75030 whole entry, looked up): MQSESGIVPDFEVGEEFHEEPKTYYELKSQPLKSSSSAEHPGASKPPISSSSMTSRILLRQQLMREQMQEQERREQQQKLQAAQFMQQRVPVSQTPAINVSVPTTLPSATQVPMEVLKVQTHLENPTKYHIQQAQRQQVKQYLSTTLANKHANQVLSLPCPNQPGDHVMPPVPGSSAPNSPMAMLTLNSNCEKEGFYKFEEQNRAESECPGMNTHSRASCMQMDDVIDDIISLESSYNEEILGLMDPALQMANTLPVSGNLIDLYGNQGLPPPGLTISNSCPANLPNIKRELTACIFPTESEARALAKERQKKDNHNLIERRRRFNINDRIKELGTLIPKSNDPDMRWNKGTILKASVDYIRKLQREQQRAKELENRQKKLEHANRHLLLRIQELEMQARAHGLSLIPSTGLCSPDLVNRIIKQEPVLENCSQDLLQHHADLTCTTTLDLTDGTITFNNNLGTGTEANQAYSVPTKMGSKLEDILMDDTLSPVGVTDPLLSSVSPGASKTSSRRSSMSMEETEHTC
Starred values were filed as active, the others as inactive. Shown are actives, neighbours in structure and some others; about 3.4% of the full set was active somewhere.

SMILES	FBW7 activator	TEAD-YAP block	GPR151 ag	MITF inh
Cc1onc(-c2ccccc2Cl)c1-c1nc(-c2cccnc2)no1	0	58*	-2	4
CCOC(=O)c1cnc(N2CCOCC2)[nH]c1=O	0	-5	-1	5
CCOc1cc(/C=C(\C#N)C(N)=S)ccc1OCC(=O)Nc1ccccc1OC	0	3	0	6
O=C(Nc1cnc2ccccc2c1)c1ccc(Cl)cc1Cl	0	66*	-4	10
Nc1nccc(-c2ccc3nc(C4COc5ccc(C(=O)NC6CCCCC6)cc5C4)[nH]c3c2)n1 (centres undefined)	6.0*	6	1	0
COc1ccccc1C(=O)Nc1ccnn1C1CCN(Cc2cccc(C(C)=O)c2)CC1	0	-7	1	-3
CSc1ccc(CN2CCN(S(=O)(=O)c3ccc(F)cc3)CC2)cc1	1	5	-2	45
CCc1ccc2nc(N3CCCC(C(=O)O)C3)sc2c1 (centres undefined)	0	58*	0	9
O=C(CCCCCn1c(SCC(=O)c2ccc(F)cc2)nc2ccsc2c1=O)NCCc1ccccc1	0	-5	0	0
COc1cc(/C=C/C(=O)Nc2ccc(S(N)(=O)=O)cc2)ccc1OCc1ccccc1	0	6	3	-13
O=C(Nc1ccccc1)c1ccnc(Nc2nccc3ccccc23)c1	0	7	-2	8
Nc1ncnc(N/N=C/c2cccnc2)c1[N+](=O)[O-]	0	20	-3	-1
O=C(Nc1ccc(N2CCCCC2)c(C(=O)O)c1)c1ccco1	0	-6	0	4
C#CCOc1ccc2c(c1)c(C(=O)OCC)c(C)n2C	0	10	2	-1
Cc1cc(C)cc(OCC(=O)Nc2cccc(NC(=O)C(C)C)c2)c1	0	9	1	2
CCc1nc(SCc2ccc(Cl)cc2Cl)c(C#N)c2c1CCCC2	2.2*	1	-1	7
NC(C(=O)N1CCC(Nc2ccc3cnccc3c2)CC1)c1ccc(-c2ccccc2)cc1 (centres undefined)	0	-18	-1	-12
COc1cccc(CC(=O)NCC2COc3ccccc3O2)c1OC (centres undefined)	0	1	0	4
O=c1[nH]c(=S)n(-c2ccccc2)c(O)c1/C=C1\C=CC=N1	0	-8	0	-7
Cc1ccccc1C(=O)Nc1ccc(-n2c(C)nc3ncccc3c2=O)cc1	0	2	1	3
COc1ccc2nc(NC(=O)c3ccccc3)sc2c1	0	43*	-7	-22
CCOC(=O)c1c(C)nc(Nc2nc3ccccc3o2)nc1-c1ccccc1	0	-5	2	-6
CCOC(=O)C1CCCN(c2cc(Nc3ccc4c(c3)OCCO4)c3c4c(onc24)-c2ccccc2C3=O)C1 (centres undefined)	0	38*	0	4
COc1ccc(NC(=O)COc2ccccc2C(C)(C)C)cc1OC	0	43*	3	7
O=C(Nc1ccc(Cl)cc1)C1c2cccc[n+]2CC(=O)N1c1ccc(O)cc1 (centres undefined)	0	-2	1	-1
SMILES	FBW7 activator	TEAD-YAP block	GPR151 ag	MITF inh
O=c1c(O)c(-c2cc(O)c(O)c(O)c2)oc2cc(O)cc(O)c12	0	2	0	82*
CCN(CC)c1ccc(NC(=S)Nc2ccc(S(N)(=O)=O)cc2)cc1	0	5	0	74*
CC(=O)NC(c1cccs1)c1ccc2cccnc2c1O (centres undefined)	0	92*	-2	70*
CCCN1C(=O)C(O)(CC(=O)c2ccccc2O)c2cc(Br)ccc21 (centres undefined)	0	38*	1	0
COC(=O)N1CCN(Cc2ccc3c(c2)OCO3)CC1	1	-8	-1	2
COc1cc(OC)cc(C(=O)N/N=C\c2ccc(OCC(N)=O)cc2)c1	0	56*	0	8
CCN(CC)C(=O)c1c(NC(=O)c2cccs2)sc2c1CCC2	0	36*	0	18
O=[N+]([O-])c1cccc(C2Nc3ccc4ccccc4c3C3C=CCC32)c1 (centres undefined)	0	40*	0	3
CC1CCN(c2cc(N3CCN(C(=O)c4cccs4)CC3)c([N+](=O)[O-])cc2F)CC1	0	13	-1	21
COc1ccc2c(c1)C=C(CN1CCCC(CNC(=O)c3cccnc3)C1)CO2 (centres undefined)	0	1	2	6
Cc1c(NCc2cc(Br)ccc2O)c(=O)n(-c2ccccc2)n1C	0	11	-1	23
O=C1CCCN1CCCNc1nc2ncnc(Nc3ccc(N4CCOCC4)cc3)c2[nH]1	0	38*	-2	17
CCOC(=O)N1CCN(c2cc(NC(C)C)c3c4c(onc24)-c2ccccc2C3=O)CC1	-1	11	1	71*
CCCNC(=O)Cn1cnc2sc(C(=O)NC3CCCCCC3)c(C)c2c1=O	0	-1	-1	2
CCOC(=O)c1cnc2ccc(OCC)cc2c1Nc1cccc(OC)c1	0	-1	0	3

Assay outcomes: PubChem, The Scripps Research Institute Molecular Screening Center
